In PubChem BioAssay (EPA / NIEHS):
Inconclusive results are not listed. Calls of active or inactive are those of the source. How the source made its calls, unless noted: active means hit-call score of the fitted dose curve at least 0.9, where 1 is the maximum; inconclusive means response in the unintended direction; inactive means score below 0.9.

How the values were obtained:
[1] = read-out: glucuronosyltransferase (UGT1A1), UGT1A1 (gene 54658); experiment: CLD_UGT1A1_6hr: CellzDirect (CLD) Gene Expression Assay for glucuronosyltransferase (UGT1A1) at 6 hours (AID 2283672)
How it was run: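 UGT1A1 mRNA induction, read by quantitative nuclease protection assay, 6 h after dosing primary human hepatocytes (two donors, 0.2% DMSO vehicle). Gain of signal fitted relative to vehicle.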

[2] = read-out: ABC Transporter (ABCB11), ABCB11 (gene 8647); experiment: CLD_ABCB11_6hr: CellzDirect (CLD) Gene Expression Assay for ABC Transporter (ABCB11) at 6 hours (AID 2283675);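 further: hits raise ABCB11 mRNA level so AC50 marks induction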
How it was run: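 Read-out was ABCB11 mRNA gain of signal by quantitative nuclease protection assay, relative to 0.2% DMSO vehicle, 6 h post-dose. Cells were primary human hepatocytes from two donors, treated across multiple concentrations; phase-contrast cytotoxicity noted yes/no.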

[3] = CLD_ACTIN_6hr: CellzDirect (CLD) Gene Expression Assay for Baseline Control (Actin) at 6 hours (AID 2283676);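 further: active means increased actin mRNA relative to DMSO vehicle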
How it was run: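 Baseline actin transcript level measured by qNPA (S1 nuclease protection, chemiluminescence) in human hepatocyte cultures 6 h after chemical exposure; 0.2% DMSO vehicle as reference, cytotoxicity noted from morphology.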

[4] = CCTE_Padilla_ZF_144hpf_TERATOSCORE: (Legacy) CCTE's 144 Hour Post-fertilization zebrafish Assay Teratoscore, Padilla Lab (AID 2283679; active means hit-call score of the fitted dose curve at least 0.9, where 1 is the maximum; inactive means score below 0.9;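 on AC50: zebrafish embryos with chorions exposed by immersion from 6-8 hpf to 5 dpf with daily renewal; teratogenicity score from eye scoring of death hatching and malformations at 144 hpf; higher score means more developmental defects relative to DMSO baseline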)
How it was run: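 Larvae scored by eye at 144 hpf for death, hatching and malformations after a day in clean Hanks'. Before that, daily-renewed exposure at 80 uM (0.4% DMSO, 26C) from roughly 6-8 hpf through 5 dpf, 4 embryos per chemical.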

[5] = read-out: Cytochrome P450 3A4 (Homo sapiens) (UniProt P08684); experiment: CLD_CYP3A4_6hr: CellzDirect (CLD) Gene Expression Assay for xenobiotic metabolism (CYP3A4) at 6 hours (AID 2283680)
How it was run: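 CYP3A4 mRNA induction, 6 h after dosing of cultured primary human hepatocytes from two donors, read by quantitative nuclease protection (qNPA, chemiluminescence). Vehicle 0.2% DMSO as baseline; morphology-based cytotoxicity annotated yes/no.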

[6] = read-out: ABC Transporter (ABCB11), ABCB11 (gene 8647); experiment: CLD_ABCB11_24hr: CellzDirect (CLD) Gene Expression Assay for ABC Transporter (ABCB11) at 24 hours (AID 2283674; active means hit-call score of the fitted dose curve at least 0.9, where 1 is the maximum; inactive means score below 0.9)
How it was run: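 ABCB11 transcript was quantified by qNPA chemiluminescence in cultured human liver hepatocytes 24 hours after dosing. Fresh dosing solutions were applied on consecutive days, against a 0.2% DMSO vehicle. Cytotoxicity was noted by phase-contrast morphology.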

[7] = read-out: xenobiotic metabolism (CYP1A1), CYP1A1 (gene 1543); experiment: CLD_CYP1A1_24hr: CellzDirect (CLD) Gene Expression Assay for xenobiotic metabolism (CYP1A1) at 24 hours (AID 2283673);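 further: CYP1A1 mRNA level by quantitative nuclease protection with chemiluminescence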
How it was run: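 Transcript levels were read at 24 h by qNPA chemiluminescence in human liver primary cells. Cells got daily fresh dosing at multiple concentrations (vehicle 0.2% DMSO). Induction fitted upward against DMSO; phase-contrast cytotoxicity annotated.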

[8] = read-out: Cytochrome P450 2B6 (Homo sapiens) (UniProt P20813); experiment: CLD_CYP2B6_6hr: CellzDirect (CLD) Gene Expression Assay for xenobiotic metabolism (CYP2B6) at 6 hours (AID 2283677);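 further: actives raise CYP2B6 transcript above DMSO baseline so AC50 marks an inducer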
How it was run: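 CYP2B6 transcript levels, read by chemiluminescent qNPA, were fitted for increase versus DMSO baseline; cultured human liver hepatocytes from two donor preparations were harvested 6 h after exposure to test chemicals at multiple concentrations.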

Cytochrome P450 3A4 (Homo sapiens), sequence (P08684 whole entry, looked up): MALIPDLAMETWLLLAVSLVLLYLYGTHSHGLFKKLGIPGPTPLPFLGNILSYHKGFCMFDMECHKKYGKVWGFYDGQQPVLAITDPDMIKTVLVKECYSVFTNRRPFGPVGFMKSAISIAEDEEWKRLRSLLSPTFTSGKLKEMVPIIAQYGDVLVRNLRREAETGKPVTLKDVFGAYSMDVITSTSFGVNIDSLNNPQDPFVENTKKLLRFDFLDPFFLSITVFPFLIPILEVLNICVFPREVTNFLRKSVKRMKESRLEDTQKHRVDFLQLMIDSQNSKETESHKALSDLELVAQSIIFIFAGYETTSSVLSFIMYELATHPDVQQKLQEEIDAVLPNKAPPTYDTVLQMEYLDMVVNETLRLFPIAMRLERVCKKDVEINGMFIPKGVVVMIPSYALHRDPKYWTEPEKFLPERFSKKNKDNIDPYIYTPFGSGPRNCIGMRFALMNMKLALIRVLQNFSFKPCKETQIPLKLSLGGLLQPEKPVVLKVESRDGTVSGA

## COC(=O)N(C(=O)N1CO[C@@]2(C(=O)OC)Cc3cc(Cl)ccc3C2=N1)c1ccc(OC(F)(F)F)cc1
[1]
  outcome: inactive
[2]
  outcome: inactive
[3]
  outcome: inactive
[4]
  AC50: 1.57 µM (active)
[5]
  AC50: 1.21 µM (active)

## COc1cc(OC)nc(NC(=O)NS(=O)(=O)c2ncccc2OCC(F)(F)F)n1
[6]
  outcome: inactive
[2]
  outcome: inactive
[3]
  outcome: inactive
[4]
  outcome: inactive

## Cc1ccc(N=CN(C)C=Nc2ccc(C)cc2C)c(C)c1
[7]
  AC50: 1.9 µM (active)
[3]
  outcome: inactive
[4]
  AC50: 27.5 µM (active)

## COc1cc(Cl)c(OC)cc1Cl
[7]
  outcome: inactive
[2]
  outcome: inactive
[8]
  AC50: 0.618 µM (active)

## CCCC(=NOCC)C1=C(O)CC(CC(C)SCC)CC1=O (configuration not stated)
[7]
  outcome: inactive
[2]
  outcome: inactive
[3]
  outcome: inactive
[4]
  outcome: inactive

## N#Cc1c[nH]cc1-c1cccc2c1OC(F)(F)O2
[7]
  AC50: 3.64 µM (active)
[8]
  AC50: 5.4 µM (active)
[4]
  AC50: 4.19 µM (active)

## CS(=O)(=O)c1cc(C(F)(F)F)ccc1C(=O)c1cnoc1C1CC1
[2]
  outcome: inactive
[3]
  outcome: inactive
[4]
  outcome: inactive

## O=C(Nc1ccccc1-c1ccc(Cl)cc1)c1cccnc1Cl
[7]
  AC50: 5.36 µM (active)
[2]
  outcome: inactive
[3]
  outcome: inactive
[8]
  AC50: 0.504 µM (active)
[4]
  AC50: 3.12 µM (active)

## CCNP(=S)(OC)O/C(C)=C/C(=O)OC(C)C (configuration not stated)
[1]
  outcome: inactive
[2]
  outcome: inactive
[3]
  outcome: inactive
[4]
  AC50: 40.6 µM (active)
[5]
  AC50: 1.9 µM (active)

## COC(=O)NC(=S)Nc1ccccc1NC(=S)NC(=O)OC
[8]
  AC50: 4.73 µM (active)
[4]
  AC50: 0.486 µM (active)

## CNC(=O)Oc1cccc2ccccc12
[2]
  outcome: inactive
[3]
  outcome: inactive
[4]
  AC50: 60.8 µM (active)

## CCN(CC)c1nc(C)cc(OP(=S)(OC)OC)n1
[8]
  AC50: 1.59 µM (active)
[4]
  AC50: 14.8 µM (active)

## Nc1cnn(-c2ccccc2)c(=O)c1Cl
[1]
  outcome: inactive
[8]
  outcome: inactive
[4]
  outcome: inactive

## CC1(C)CCC(=Cc2ccc(Cl)cc2)C1(O)Cn1cncn1 (configuration not stated)
[1]
  outcome: inactive
[2]
  outcome: inactive
[3]
  outcome: inactive
[8]
  AC50: 1.97 µM (active)
[4]
  AC50: 253 µM (active)

## CN/C(=N\[N+](=O)[O-])NCc1cnc(Cl)s1
[4]
  outcome: inactive

## CCOc1cc(C(C)(C)C)ccc1C1COC(c2c(F)cccc2F)=N1 (configuration not stated)
[2]
  outcome: inactive
[4]
  AC50: 1.9 µM (active)
[5]
  AC50: 4.26 µM (active)

## COCC(=O)N(c1c(C)cccc1C)C(C)C(=O)OC (configuration not stated)
[1]
  outcome: inactive
[6]
  outcome: inactive
[8]
  AC50: 2.5 µM (active)
[4]
  outcome: inactive

## CC(C)=CC1C(C(=O)OCc2coc(Cc3ccccc3)c2)C1(C)C (configuration not stated)
[1]
  outcome: inactive
[2]
  outcome: inactive
[4]
  AC50: 1.71 µM (active)

## CCOC(=O)C(C)OC(=O)c1cc(Oc2ccc(C(F)(F)F)cc2Cl)ccc1[N+](=O)[O-] (configuration not stated)
[1]
  outcome: inactive
[8]
  AC50: 7.3 µM (active)
[4]
  AC50: 0.19 µM (active)

## CC(C)Nc1nc(Cl)nc(NC(C)C)n1
[1]
  outcome: inactive
[3]
  outcome: inactive
[4]
  outcome: inactive

## CCCCOCN(C(=O)CCl)c1c(CC)cccc1CC
[7]
  AC50: 6.4 µM (active)
[6]
  outcome: inactive
[3]
  outcome: inactive
[8]
  AC50: 2.29 µM (active)
[4]
  AC50: 5.42 µM (active)
